Holding throughout (experiment): NCI-60 one-dose screen, 48 h (100 = growth as untreated, 0 = no growth, -100 = all killed)
The test system of one assay is NCI-H23 lung. The note with it: 10 µM unless noted.
The test system of the next assay is NCI-H226 lung. The note with it: 10 µM unless noted.
A further assay relates to NCI-H322M lung. The following applies: 10 µM unless noted.
The next assay deals with HOP-62 NSCLC. The note with it: 10 µM unless noted.
The test system of a further assay is NCI-H460 lung. The note with it: 10 µM unless noted.
Another assay has as its system HOP-92 NSCLC. The following applies: 10 µM.
For a further assay, the system named is A549/ATCC NSCLC. The note with it: 10 µM unless noted.
A further assay relates to 786-0 renal. The note with it: 10 µM unless noted.
Another assay has as its system COLO 205 colon. The following applies: 10 µM unless noted.
Another assay deals with DU-145 prostate. The note with it: 10 µM unless noted.
The next assay relates to K-562 leukemia. The following applies: 10 µM unless noted.
Another assay relates to MALME-3M melanoma. The note with it: 10 µM unless noted.
Another assay relates to MDA-MB-231 breast. The following applies: 10 µM unless noted.
A further assay concerns RXF 393 renal. The note with it: 10 µM unless noted.
A further assay relates to SF-268 CNS. The note with it: 10 µM unless noted.
In another assay the test system is SF-295 CNS. The note with it: 10 µM unless noted.
The test system of the next assay is SF-539 CNS. The following applies: 10 µM unless noted.
Another assay concerns UACC-257 melanoma. The note with it: 10 µM unless noted.
Another assay has as its system M14 melanoma. The following applies: 10 µM unless noted.
For a further assay, the system named is NCI-H522 lung. The following applies: 10 µM unless noted.

The text below walks through data of PubChem BioAssay (NCI).

Structures are written as SMILES. This is part of a sample that, as a whole, favours compounds with a hit. Of some 83,000 tested, about 20% had one in any assay.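 48-hour exposure, single concentration, 96-well plates; percent growth endpoint where 0 means no net growth. Active: below 10.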 A number with no mark means an inactive call. The source made the active and inactive calls.

As for `Nc1nc(Nc2ccccc2SSc2ccccc2Nc2nc(N)nc(-c3ccccc3)n2)nc(-c2ccccc2)n1`, the growth was 50.8% in the assay with NCI-H23 lung; 59% in the assay with NCI-H226 lung; 92.4% in the assay with NCI-H322M lung; 17.1% in the assay with HOP-62 NSCLC; 53.2% in the assay with NCI-H460 lung; 69.7% in the assay on HOP-92 NSCLC. Moreover, the growth with A549/ATCC NSCLC is 3.73% (active); in the assay with 786-0 renal it was 68.2%; in the assay on COLO 205 colon it was 115%; in the assay on DU-145 prostate it was 69.4%; in the assay on K-562 leukemia, 62.6%; in the assay with MALME-3M melanoma it was 104%. Further, the growth with MDA-MB-231 breast is 62.6%; in the assay on RXF 393 renal it was 50.2%; in the assay with SF-268 CNS, 49%; with SF-295 CNS, 26.1%; in the assay on SF-539 CNS, 96.2%; with UACC-257 melanoma, 108%. Moreover, the growth in the assay on M14 melanoma is 91.9%.
As to `N#Cc1c(-c2cccs2)cc(-c2cnccn2)nc1SCC(=O)Nc1ccc(Br)cc1`, the growth with NCI-H23 lung is 74.8%; in the assay with NCI-H226 lung, 81.5%; in the assay with NCI-H322M lung it was 88.5%; with HOP-62 NSCLC, 71.3%; in the assay on NCI-H460 lung it was 70.6%; in the assay on HOP-92 NSCLC, 98.6%. The growth with A549/ATCC NSCLC was 72.3%; in the assay on 786-0 renal, 80.9%; with COLO 205 colon, 96.4%; with DU-145 prostate it was 70%; in the assay with K-562 leukemia, 67.4%; in the assay on MALME-3M melanoma, 118%. Moreover, the growth in the assay with MDA-MB-231 breast is 72.2%; in the assay with RXF 393 renal, 19.3%; in the assay with SF-268 CNS, 82.3%; in the assay with SF-295 CNS, 90.2%; with SF-539 CNS, 93.3%; with UACC-257 melanoma, 106%. Besides, the growth in the assay on M14 melanoma was 91.7%.
As to `COc1cc(-c2nn(C(C)(C)C)cc2-c2ccnc(NCCCNS(=O)(=O)c3ccc(Cl)cc3)n2)ccc1Cl`, the growth in the assay on NCI-H23 lung is 73%; with NCI-H226 lung, 53.8%; in the assay with NCI-H322M lung it was 78.2%; with HOP-62 NSCLC, 61.7%; with NCI-H460 lung, 55.1%; in the assay with HOP-92 NSCLC, 48.6%. The growth is 36.3% in the assay with A549/ATCC NSCLC; 69% in the assay on 786-0 renal; 81.5% in the assay on COLO 205 colon; 60.5% with DU-145 prostate; 33.5% in the assay on K-562 leukemia; 87.9% in the assay on MALME-3M melanoma. Further, the growth was 55.5% with MDA-MB-231 breast; 4.9% (active) with RXF 393 renal; 44.1% with SF-268 CNS; 59.6% in the assay on SF-295 CNS; 84.4% in the assay on SF-539 CNS; 82.1% with UACC-257 melanoma. In addition, the growth in the assay with M14 melanoma was 76.8%.
As to `C=CCn1c(SCC(=O)Nc2ccc(C(=O)/C=C/c3ccc(C)cc3)cc2)nnc1-c1c[nH]c2ccccc12`, the growth is 97.7% in the assay with NCI-H23 lung; 78.1% in the assay with NCI-H226 lung; 97.1% with NCI-H322M lung; 94.4% in the assay on HOP-62 NSCLC; 102% with NCI-H460 lung; 86.3% in the assay with HOP-92 NSCLC. Moreover, the growth in the assay on A549/ATCC NSCLC is 75.9%; in the assay on 786-0 renal it was 103%; with COLO 205 colon, 112%; in the assay with DU-145 prostate it was 98.4%; in the assay with K-562 leukemia it was 61.1%; in the assay on MALME-3M melanoma, 95%. Moreover, the growth was 89% in the assay on MDA-MB-231 breast; 79.4% in the assay with SF-268 CNS; 66.9% in the assay with SF-295 CNS; 90.9% with SF-539 CNS; 112% in the assay on UACC-257 melanoma.
For the molecule `Cn1ccnc1C(=O)/C=C/c1ccc(NC(=O)c2c(F)c(F)c(F)c(F)c2F)cc1`, the growth in the assay with NCI-H23 lung was 97.6%; with NCI-H226 lung, 103%; with NCI-H322M lung, 94.8%; in the assay with HOP-62 NSCLC it was 120%; in the assay on NCI-H460 lung it was 105%; in the assay on HOP-92 NSCLC, 123%. In addition, the growth in the assay on A549/ATCC NSCLC is 101%; in the assay with 786-0 renal it was 101%; in the assay with COLO 205 colon, 124%; in the assay on DU-145 prostate, 106%; in the assay with K-562 leukemia it was 80.7%; in the assay on MALME-3M melanoma, 104%. Also, the growth in the assay with MDA-MB-231 breast was 108%; in the assay on SF-268 CNS, 96%; in the assay on SF-295 CNS, 106%; in the assay on SF-539 CNS, 108%; in the assay with UACC-257 melanoma it was 113%.
For the molecule `CNC(=O)c1cc(Oc2ccc3nc(NC(=O)c4cccc(OC(F)(F)F)c4)sc3c2)ccn1`, the growth in the assay with NCI-H23 lung is 82.8%; in the assay on NCI-H226 lung it was 26.5%; with NCI-H322M lung, 92.6%; with HOP-62 NSCLC it was 78.5%; in the assay on NCI-H460 lung, 75.1%; with NCI-H522 lung, 60.3%. In addition, the growth with A549/ATCC NSCLC is 77.5%; with 786-0 renal, 50.4%; with COLO 205 colon, 106%; in the assay with DU-145 prostate it was 75.4%; in the assay with K-562 leukemia, 61.8%; in the assay with MALME-3M melanoma it was 76.8%. For the same molecule, the growth is 76.1% in the assay on MDA-MB-231 breast; -1.69% (active) in the assay on RXF 393 renal; 81.8% in the assay with SF-268 CNS; 77.8% with SF-295 CNS; 63.9% in the assay with SF-539 CNS; 77.6% in the assay on UACC-257 melanoma. The growth in the assay with M14 melanoma was 93.9%.
Consider `COc1ccc(CCOc2cc3c(cc2OC)CCN(C(=O)NCc2cocn2)C3c2ccc(C)cc2C)cc1` (stereo not drawn), for which the growth in the assay with NCI-H23 lung was 11.4%; with NCI-H226 lung, 34.3%; with NCI-H322M lung, 46%; in the assay on HOP-62 NSCLC, 8.99% (active); in the assay on NCI-H460 lung, 3.64% (active); with NCI-H522 lung it was -41.2% (active). Also, the growth is 7.81% (active) in the assay on A549/ATCC NSCLC; 5.15% (active) in the assay on 786-0 renal; -62% (active) in the assay on COLO 205 colon; 14.1% in the assay with DU-145 prostate; 10% in the assay with K-562 leukemia; 52.2% in the assay on MALME-3M melanoma. Also, the growth in the assay with MDA-MB-231 breast is 20.5%; in the assay with RXF 393 renal it was 1.12% (active); with SF-268 CNS, 21.2%; in the assay with SF-295 CNS, 12.8%; in the assay with SF-539 CNS it was 1.43% (active); with UACC-257 melanoma, 38%. The growth with M14 melanoma is 11.7%.
As to `CN1CCN(Cc2ccc(NC(=O)c3cncc(C#Cc4cnn5cccnc45)c3)cc2C(F)(F)F)CC1`, the growth with NCI-H23 lung was -23.1% (active); in the assay with NCI-H226 lung it was -14% (active); in the assay on NCI-H322M lung, 19.8%; in the assay with HOP-62 NSCLC it was 10.2%; in the assay with NCI-H460 lung it was 3.16% (active); in the assay on NCI-H522 lung, -58.7% (active). Besides, the growth is 5.71% (active) in the assay on A549/ATCC NSCLC; 27.1% in the assay on 786-0 renal; -56.6% (active) in the assay on COLO 205 colon; 6.94% (active) in the assay on DU-145 prostate; -11.5% (active) in the assay on K-562 leukemia; -16.7% (active) in the assay on MALME-3M melanoma. In addition, the growth with MDA-MB-231 breast is 5.29% (active); in the assay with RXF 393 renal, -76.5% (active); in the assay with SF-268 CNS, -5.38% (active); with SF-295 CNS, 56.7%; in the assay with SF-539 CNS it was 14.8%; in the assay with UACC-257 melanoma, 44.5%. Moreover, in the assay on M14 melanoma, the growth was -43.9% (active).
